Measured values from the supplement of paper PMC6555819.

Assays:
Assay in all cases: PBM binding z-score (relative to random genomic background probes); higher = stronger binding; sequences stand for … in GC…GCGATTGACAGCGTAGAATGAAGG
[1] = test system: FXR:RXRa (NR concentration 270 nM, RXRa partner concentration 90 nM)
Procedure, shortened: (§1)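 The probes on custom Agilent 4×180K protein-binding microarrays were double-stranded, with 34-nt variable regions bearing direct-repeat seeds, single-nucleotide variants, half-site ablations and random human genomic background sequences. Incubation lasted 1 h with ligand-free nuclear receptor dimers in PBS pH 7.4, 2% milk, 0.02% Triton X-100, 1 mM DTT, 0.2 mg/mL BSA and 0.4 mg/ml salmon testes DNA. Antibodies against each partner (one per run) detected bound dimers, and fluorescence scans were regression-normalized. Binding z-scores take the random background probes as reference.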

[2] = test system: LXRa:RXRa (NR concentration 270 nM, RXRa partner concentration 90 nM)
Procedure, shortened: as §1

[3] = test system: LXRa homodimer (NR concentration 270 nM)
Procedure, shortened: as §1

[4] = test system: LXRb:RXRa (NR concentration 270 nM, RXRa partner concentration 90 nM)
Procedure, shortened: as §1

[5] = test system: LXRb homodimer (NR concentration 270 nM)
Procedure, shortened: as §1

[6] = test system: PPARa:RXRa (NR concentration 270 nM, RXRa partner concentration 90 nM)
Procedure, shortened: as §1

[7] = test system: PPARg:RXRa (NR concentration 180 nM, RXRa partner concentration 90 nM)
Procedure, shortened: as §1

[8] = test system: PPARg:RXRa 270nM:90nM, anti-RXR (NR concentration 270 nM, RXRa partner concentration 90 nM)
Procedure, shortened: as §1

[9] = test system: PPARg:RXRa 30nM:10nM, anti-RXR (NR concentration 30 nM, RXRa partner concentration 10 nM)
Procedure, shortened: as §1

[10] = test system: PPARg:RXRa 90nM:30nM, anti-RXR (NR concentration 90 nM, RXRa partner concentration 30 nM)
Procedure, shortened: as §1

Row | Sequence | PBM binding z-score [1] | PBM binding z-score [2] | PBM binding z-score [3] | PBM binding z-score [4] | PBM binding z-score [5] | PBM binding z-score [6] | PBM binding z-score [7] | PBM binding z-score [8] | PBM binding z-score [9] | PBM binding z-score [10]
1 | CCGACTGGGGCATAAGGTTACAATAAGCCAGCCC | 0.415 | 1.46 | -0.348 | 0.936 | -0.85 | 1.9 | 2.58 | 3.36 | 0.985 | 2.68
2 | TTACCAAGGTGAGCTGAGGTCTTTGATCCAACTC | -0.159 | 0.0694 | -0.392 | -0.341 | -1.02 | 0.662 | -0.133 | 0.0949 | -0.176 | -0.0349
3 | CCTACTGGACCATCAGGTCATTGATATCAACGTT | 1.87 | 1.86 | 2.81 | 2.53 | 1.02 | 2.43 | 1.14 | 1.97 | 0.798 | 1.68
4 | CGTCCAAGGTCAGAAGGTCAGTGAAAGCGACGTG | 5.88 | 4.43 | 0.719 | 3.22 | -0.0292 | 5 | 3.62 | 4.51 | 0.861 | 3.11
5 | CGTCCAAGGTCAATGCTAGGTCAGTGGAAGCATT | 6.99 | 5.73 | 3.02 | 3.78 | 0.891 | 4.81 | 4.07 | 4.24 | 1.28 | 3.23
6 | TCATCTAGGTAATACAGGTGAAAGTCGGCATCTA | 0.88 | 0.831 | 0.409 | 0.796 | 0.445 | 2.05 | 1.29 | 2.5 | 3.85 | 3.22
7 | AGAATGAGGTTATACTTAGATCAGGGAAGAAAGT | 1.79 | 1.76 | 0.275 | 1.58 | 0.388 | 2.68 | 1.83 | 1.44 | 0.605 | 1.17
8 | TCGAGTAGGTTACTAATGGGGCATTCAGCTTTCT | -0.458 | 2.4 | -0.454 | 1.24 | -0.917 | 0.717 | -0.149 | 0.701 | 0.939 | 0.928
9 | TCATATAGCTAAAGGTGAAAGTCGAACGATATGA | 1.12 | 1.09 | -0.213 | 1.26 | -0.321 | 2.67 | 2.06 | 3.08 | 3.19 | 3.31
10 | CAACCTAGGTCAAGAGGTCAAAGTCCGCTTCCCG | 6.93 | 6.34 | 6.16 | 5.73 | 1.82 | 5.97 | 7.35 | 6.76 | 3.67 | 5.86
11 | GGAACGAAGGCAAGTTGATAGCAGAGTTTGATGG | -0.951 | -0.918 | -0.858 | -1.13 | -1.2 | -0.649 | 0.469 | -0.479 | -0.377 | -0.674
12 | GATACAGGGTTAAGGCCAGAGTACGCGTATTGAT | 1.24 | 0.758 | -0.124 | 0.741 | -0.621 | 2.23 | 1.45 | 1.5 | 0.167 | 0.884
13 | TCGCCTAGGTCAGATCGGGCCAGTATACGCTATA | 1.75 | 1.2 | -0.481 | 0.65 | -0.762 | 1.71 | 0.474 | 1.19 | 1.68 | 1.28
14 | TCTTGTAGATCAATAGAGGTTTAGAAAGTGCGCT | 0.391 | 0.283 | -0.272 | 0.00462 | -0.299 | 0.237 | -0.452 | 1.23 | 2.5 | 1.69
15 | CCTACTGGGCCAAAGGTCATTGCTTCCAATGCTC | 4.94 | 5.17 | 4.85 | 4.86 | 0.985 | 6.51 | 11.3 | 9.77 | 10.1 | 11.1
16 | ATCTCTAGGTAAAACTCAGTTCAGTGAAGAACGC | 0.591 | 0.776 | 0.947 | 0.542 | 1.02 | 0.518 | 0.101 | 0.473 | 0.403 | 0.618
17 | CCGAGTAGGTAATGGGGCATTCAGGCAACGGTGA | -0.324 | -0.287 | -0.342 | -0.153 | -0.666 | 1.73 | 3.13 | 4.63 | 2.99 | 4.57
18 | ACTTACGGGTCAACGAGGTTCTAGCACGCGTATA | 6.65 | 4.04 | 0.325 | 3.66 | 0.336 | 5.59 | 5.12 | 4.83 | 1.82 | 3.67
19 | CCTCGGAGGACAGAAGGTCATAGCTGTCCGCTTT | 2.89 | 3.44 | 1.4 | 2.23 | -0.526 | 3.17 | 0.58 | 1.68 | -0.379 | 0.915
20 | ACTCGGAGGACAATGGTCAGAGCTACGCCAGTGA | -0.187 | -0.512 | -0.435 | -0.708 | -0.881 | -0.704 | 0.723 | 0.466 | -0.281 | -0.00366
21 | TCTTGGAGGACACGAAAGGTCAGAGCTCGACATC | 3.33 | 4.06 | 2.83 | 3.37 | 0.286 | 3.75 | 1.68 | 3.16 | 2.54 | 2.89
22 | AGTCAAAGTTAAGGACGAGGTAACGTAAAGCACG | -0.0625 | -0.031 | -0.464 | -0.186 | -0.644 | 0.245 | 0.85 | 0.357 | 0.301 | 0.179
23 | TTACCAAGGTGAAGGTCGTCGATCCCTCTGTAGA | 1.32 | 1.01 | -0.48 | 1.09 | -0.788 | 2.6 | 3.62 | 4.16 | 2.47 | 4.28
24 | GCTTGTAGATCAAGGTTAAGACAGACTAAGCTAA | 0.188 | 0.807 | -0.318 | 0.486 | -0.279 | 1.61 | 1.25 | 2.16 | 0.803 | 1.8
